PubChem BioAssay

Experiment: HepG2 cell viability effects, profiling panel, calcein-AM fluorescence, 48 h, basal (AID 1164)
Details: higher = more signal
Also: test concentration not given here.

| Structure (SMILES) | z-score |
| --- | --- |
| COc1ccc([Si](C)(C)[C@@H]2[C@@H](CC(=O)N3CCC[C@H]3CO)O[C@]3(C(=O)N(C)c4c(Br)cc(C)cc43)[C@H]2C)cc1 | 1.03 |
| COC(=O)[C@@]1(Cc2ccc(F)cc2)[C@H]2c3cc(C(=O)N4CCCC4)n(Cc4cccc5ccccc45)c3C[C@H]2CN1C(=O)c1ccccc1 | 0.0082 |
| C=CC(COC(C)=O)NS(=O)(=O)c1ccc(Br)cc1 (configuration not stated) | -0.239 |
| CC(C)(C)OC(=O)CC[C@@]1(C(=O)O)N=C(c2ccc(OCCCO)cc2)O[C@@H]1c1ccccc1N=[N+]=[N-] | 0.218 |
| CCOC(=O)C1=CCC(c2ccc(C#N)cc2)N(S(=O)(=O)c2ccc(C)cc2)C1 (configuration not stated) | 0.109 |
| O=C1OCCC=C[C@H]2OC34C=CCN(Cc5ccccc5)C(=O)[C@H]3N(CCCO)C(=O)[C@@H]4C12 (some centres not stated) | -1.04 |
| O=C1OCC=C[C@H]2OC34C=CCN(c5ccc(Cl)cc5)C(=O)[C@H]3N(CCCCCCO)C(=O)[C@@H]4[C@@H]12 (some centres not stated) | 0.955 |
| COC(=O)C(CC#Cc1ccc2c(c1)[C@]1(C(=O)N2)[C@H](c2ccc(OCCO)cc2)N2[C@H](c3ccccc3)[C@H](c3ccccc3)OC(=O)[C@H]2[C@@H]1C(=O)NC[C@H](O)c1ccccc1)C(=O)OC | 1.31 |
| CCOC(=O)C1=CC[C@@H](c2ccccc2Cl)N(S(=O)(=O)c2ccc(C)cc2)C1 | 0.15 |
| O=C1O[C@H](c2ccccc2)[C@H](c2ccccc2)N2[C@H]1[C@@H](C(=O)O)[C@]1(C(=O)Nc3ccc(C#CC4=CCCCC4)cc31)[C@H]2c1ccc(OCCO)cc1 | 0.122 |
| N#Cc1ccc(NN2C(C(O)c3ccc([N+](=O)[O-])cc3)C=CC3C(=O)N(c4ccccc4)C(=O)C32)cc1 (configuration not stated) | -0.335 |
| C=C(CCCC)/C(=C/C[C@H](OC(C)=O)c1ccc(CO)o1)c1cnc2ccccc2c1 | 0.311 |
| O=C1OCCC=C[C@H]2OC34C=CCN(Cc5ccccc5)C(=O)[C@H]3N(CCCCCCO)C(=O)[C@@H]4C12 (some centres not stated) | 0.457 |
| C[C@]1(C(=O)NCc2ccccc2)c2ccccc2C(=O)N(Cc2ccc(OC(F)(F)F)cc2)[C@H]1c1ccc(CO)cc1 | 1 |
| CC(C)NC(=O)[C@@]1(Cc2ccccc2I)c2ccccc2C(=O)N(Cc2ccccc2)[C@H]1c1ccc(CO)cc1 | -0.513 |
| O=C1N(CCS(=O)(=O)c2ccccc2)c2ccccc2C[C@@]12COC(c1ccc(OCCCO)cc1)=N2 | -1.48 |
| CC1CC/C=C\[C@H]2OC34C=CCN(Cc5ccccc5)C(=O)[C@H]3N(CCCCCO)C(=O)[C@@H]4C2C(=O)O1 (some centres not stated) | -0.069 |

Experiment: MM1S cell viability effects, profiling panel, calcein-AM fluorescence, 48 h, basal (AID 1165);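 also: viability of MM1S multiple myeloma cells under basal unstimulated conditions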
Details: higher = more signal

| Structure (SMILES) | z-score |
| --- | --- |
| COCCOC(=O)N1C(=O)[C@@]2(c3cc(C#CCNC(N)=O)ccc31)[C@H](C(=O)N1CCc3cc(OC)c(OC)cc3C1)[C@H]1C(=O)O[C@H](c3ccccc3)[C@H](c3ccccc3)N1[C@@H]2c1ccc(OCCO)cc1 | 0.128 |
| CCOC(=O)C1=CC[C@@H](c2ccccc2)N(S(=O)(=O)c2ccc(C)cc2)[C@H]1C(=O)OCC | 0.884 |
| O=C(CS)NCCCCCCNC(=O)[C@@H]1C[C@@H]2C(=O)N3CCC[C@H]3C(=O)N2[C@@H]1c1ccc(O)cc1 | 0.16 |
| CCOC(=O)C1=CCC(c2ccc([N+](=O)[O-])cc2)N(S(=O)(=O)c2ccc(C)cc2)C1 (configuration not stated) | -0.0901 |
| COCCOC(=O)N1C(=O)[C@@]2(c3cc(C#CCNC(N)=O)ccc31)[C@H](c1ccc(O)cc1)N1[C@H](c3ccccc3)[C@H](c3ccccc3)OC(=O)[C@H]1[C@@H]2C(=O)Nc1nc2ccccc2s1 | 0.553 |
| O=c1cccc(CCc2ccccc2)o1 | -0.441 |
| O=C1N(CCS(=O)(=O)c2ccccc2)Cc2ccccc2[C@H]2OC(c3ccc(OCCCO)cc3)=N[C@@]12CCS(=O)(=O)c1ccccc1 | 0.222 |
| CN(C)C(=O)[C@@]1(CCC(=O)OC(C)(C)C)N=C(c2ccc(OCCCO)cc2)O[C@H]1c1ccccc1 | 0.301 |
| O=C1C2C=CC(C(O)c3ccc(-c4ccccc4)s3)N(n3cnnc3)C2C(=O)N1Cc1ccccc1 (configuration not stated) | -0.593 |
| CC(C)C(O)C1C=CC2C(=O)N(c3ccccc3)C(=O)C2N1Nc1ccc(C#N)cc1 (configuration not stated) | -0.0628 |
| COC(=O)c1ccc(C(O)C2C=CC3C(=O)N(C)C(=O)C3N2NC(=O)OC(C)(C)C)o1 (configuration not stated) | -0.978 |
| CCOC(=O)C1=C[C@@H](CC)N(S(=O)(=O)c2ccc(C)cc2)[C@H]1c1ccccc1 | -0.922 |
| COC(=O)[C@@]1(Cc2ccccc2)[C@H]2c3cc(C(=O)N(C)C)n(Cc4c(-c5ccccc5)noc4C)c3C[C@H]2CN1C(=O)c1ccccc1 | -1.05 |
| COCCOC(=O)N1C(=O)[C@@]2(c3cc(C#CCNC(N)=O)ccc31)[C@H](c1ccccc1OCCO)N1[C@H](c3ccccc3)[C@H](c3ccccc3)OC(=O)[C@H]1[C@@H]2C(N)=O | -0.456 |
| CC(C)N1C(=O)[C@@]2(c3ccc([N+](=O)[O-])cc3)CC(=O)N(CC34CC5CC(CC(C5)C3)C4)[C@@H]2c2ccc(CO)cc21 | 0.496 |
| CC(=O)NCCCC[C@@H]1NC(=O)[C@@H]2C[C@H](C(=O)NCCCCN(C)C)[C@H](c3ccc(O)cc3)N2C1=O | 0.213 |
| Cc1ccccc1C(O)C1C=CC2C(=O)N(C)C(=O)C2N1N1CCCCC1 (configuration not stated) | -0.587 |
| CCOC(=O)C[C@H]1[C@H](OC(=O)c2ccc(C(=O)c3ccccc3)cc2)[C@@H](NC(=O)C2CCCCC2)c2cc(OCCCO)ccc2N1C(=O)c1ccccc1 | -1.21 |

| Structure (SMILES) | z-score |
| --- | --- |
| COc1ccc([Si](C)(C)[C@@H]2[C@@H](CC(=O)N3CCC[C@H]3CO)O[C@]3(C(=O)N(C)c4c(Br)cc(C)cc43)[C@H]2C)cc1 | -0.929 |
| COC(=O)[C@@]1(Cc2ccc(F)cc2)[C@H]2c3cc(C(=O)N4CCCC4)n(Cc4cccc5ccccc45)c3C[C@H]2CN1C(=O)c1ccccc1 | -1.03 |
| C=CC(COC(C)=O)NS(=O)(=O)c1ccc(Br)cc1 (configuration not stated) | 0.101 |
| CC(C)(C)OC(=O)CC[C@@]1(C(=O)O)N=C(c2ccc(OCCCO)cc2)O[C@@H]1c1ccccc1N=[N+]=[N-] | -0.0694 |
| CCOC(=O)C1=CCC(c2ccc(C#N)cc2)N(S(=O)(=O)c2ccc(C)cc2)C1 (configuration not stated) | -0.548 |
| O=C1OCCC=C[C@H]2OC34C=CCN(Cc5ccccc5)C(=O)[C@H]3N(CCCO)C(=O)[C@@H]4C12 (some centres not stated) | 0.0832 |
| O=C1OCC=C[C@H]2OC34C=CCN(c5ccc(Cl)cc5)C(=O)[C@H]3N(CCCCCCO)C(=O)[C@@H]4[C@@H]12 (some centres not stated) | 1.12 |
| COC(=O)C(CC#Cc1ccc2c(c1)[C@]1(C(=O)N2)[C@H](c2ccc(OCCO)cc2)N2[C@H](c3ccccc3)[C@H](c3ccccc3)OC(=O)[C@H]2[C@@H]1C(=O)NC[C@H](O)c1ccccc1)C(=O)OC | -1.67 |
| CCOC(=O)C1=CC[C@@H](c2ccccc2Cl)N(S(=O)(=O)c2ccc(C)cc2)C1 | -1.63 |
| O=C1O[C@H](c2ccccc2)[C@H](c2ccccc2)N2[C@H]1[C@@H](C(=O)O)[C@]1(C(=O)Nc3ccc(C#CC4=CCCCC4)cc31)[C@H]2c1ccc(OCCO)cc1 | -2.72 |
| N#Cc1ccc(NN2C(C(O)c3ccc([N+](=O)[O-])cc3)C=CC3C(=O)N(c4ccccc4)C(=O)C32)cc1 (configuration not stated) | -0.237 |
| C=C(CCCC)/C(=C/C[C@H](OC(C)=O)c1ccc(CO)o1)c1cnc2ccccc2c1 | -2.01 |
| O=C1OCCC=C[C@H]2OC34C=CCN(Cc5ccccc5)C(=O)[C@H]3N(CCCCCCO)C(=O)[C@@H]4C12 (some centres not stated) | 1.68 |
| C[C@]1(C(=O)NCc2ccccc2)c2ccccc2C(=O)N(Cc2ccc(OC(F)(F)F)cc2)[C@H]1c1ccc(CO)cc1 | 0.318 |
| CC(C)NC(=O)[C@@]1(Cc2ccccc2I)c2ccccc2C(=O)N(Cc2ccccc2)[C@H]1c1ccc(CO)cc1 | 0.525 |
| O=C1N(CCS(=O)(=O)c2ccccc2)c2ccccc2C[C@@]12COC(c1ccc(OCCCO)cc1)=N2 | -2.06 |
| CC1CC/C=C\[C@H]2OC34C=CCN(Cc5ccccc5)C(=O)[C@H]3N(CCCCCO)C(=O)[C@@H]4C2C(=O)O1 (some centres not stated) | 1.51 |
